# According to the supplement of paper PMC10127200:
# Counter-ions that a name gives are not always drawn.
# Key:
# Experiment in all cases: Euclidean distance of Cell Painting phenotypic profile (signed KS, 77 features) to DMSO centroid (dimensionless distance); 5 or 10 uM (library dependent); higher = stronger phenotypic change vs DMSO (phenoactivity)
# Settings in all cases: 48 h
# 786-O = tested on: 786-O
# In short: (§1)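 At 10 or 5 uM, as set by the library, and 0.1% DMSO final, compounds were applied for 48 h to five cancer lines and one healthy fibroblast line. Stained cells were imaged confocally at 20X in 9 fields per well, and Harmony extracted 77 features scored as signed Kolmogorov-Smirnov statistics against vehicle wells on the same plate. Profiles underwent plate-position correction, correlation weighting and replicate averaging at the top dose. Phenoactivity is the Euclidean distance from each such profile to the median vehicle profile.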
# A549 = tested on: A549
# In short: as §1
# DU145 = tested on: DU145
# In short: as §1
# FB = tested on: FB
# In short: as §1
# HEPG2 = tested on: HEPG2
# In short: as §1
# OVCAR4 = tested on: OVCAR4
# In short: as §1
Structure (SMILES),Euclidean distance (786-O),Euclidean distance (A549),Euclidean distance (DU145),Euclidean distance (FB),Euclidean distance (HEPG2),Euclidean distance (OVCAR4)
c1cc(CN2CCCNCCNCCCNCC2)ccc1CN1CCCNCCNCCCNCC1 [Plerixafor (AMD3100)],0.664,1.12,0.673,0.848,0.976,1.03
NS(=O)(=O)c1ccc(NC(=O)Nc2ccc(F)cc2)cc1,0.711,1.08,1.36,1.37,1.44,0.718
Cc1cnc(C(=O)N[C@H]2CCCCC/C=C\[C@@H]3C[C@@]3(C(=O)NS(=O)(=O)C3CC3)NC(=O)[C@@H]3C[C@@H](Oc4nc5ccccc5c5ccccc45)CN3C2=O)cn1 [Paritaprevir (ABT-450)],1.48,1.53,1.52,1.17,0.513,1.39
CCOc1ccc2nc3cc(N)ccc3c(N)c2c1 [Ethacridine lactate monohydrate],2.72,2.06,3.08,3.62,3.62,1.62
CC1=C(C(=O)O)N2C(=O)[C@@H](NC(=O)[C@H](N)C3=CCC=CC3)[C@H]2SC1 [Cephradine monohydrate],1.65,0.779,2.12,0.776,0.698,0.618
COc1cc(N)c(Cl)cc1C(=O)NC1CCN(CCCOc2ccc(F)cc2)CC1OC (centres undefined) [Cisapride hydrate],0.963,1.16,0.853,1.23,0.401,1.05
CCN(CC)C(=S)SSC(=S)N(CC)CC [Disulfiram],1.95,1.78,1.34,2.84,0.547,1.32
COc1ccccc1OCCNCC(O)COc1cccc2[nH]c3ccccc3c12 (centres undefined) [Carvedilol Phosphate],2.5,2.28,1.98,1.66,2.55,1.81
CN(C)CCOC(=O)COc1ccc(Cl)cc1 [Meclofenoxate (Centrophenoxine) HCl],0.714,0.913,1.3,0.93,1.13,1.29
CC(CNC(=O)c1cccnc1)NC(=O)c1cccnc1 (centres undefined) [Nicaraven],1.31,0.748,1,1,2.29,1.91
C[C@H](NC(=O)Cc1cc(F)cc(F)c1)C(=O)N[C@H](C(=O)OC(C)(C)C)c1ccccc1,1.92,1.48,1.11,0.913,1.57,1.26
C=C(c1ccc(C(=O)O)cc1)c1cc2c(cc1C)C(C)(C)CCC2(C)C [Bexarotene],2.33,2,1.58,1.39,1.63,1.48
CCC(=O)O[C@]1(C(=O)CCl)[C@@H](C)C[C@H]2[C@@H]3CCC4=CC(=O)C=C[C@]4(C)[C@@]3(F)[C@@H](O)C[C@@]21C [Clobetasol propionate],1.31,2.17,2.55,2.08,0.79,1.96
COc1cc(CCc2cc(NC(=O)c3ccc(N4CC(C)NC(C)C4)cc3)n[nH]2)cc(OC)c1 (centres undefined),1.7,1.94,1.5,3.59,2.79,1.46
CCc1ccc(/C=C2/SC(=S)NC2=O)cc1,0.453,0.809,1.03,1.15,0.771,0.723
O=C(CCCN1CC=C(n2c(=O)[nH]c3ccccc32)CC1)c1ccc(F)cc1 [Droperidol],1.34,0.569,0.766,0.888,0.689,0.73
CCOC(=O)C1=C(C)NC(C)=C(C(=O)OCC)C1c1ccccc1/C=C/C(=O)OC(C)(C)C [Lacidipine],0.955,0.916,1.62,1.14,0.707,1.15
CC(C)NCC(O)COc1ccc(CC(N)=O)cc1 (centres undefined) [Atenolol],1.33,0.613,0.819,0.889,1.22,0.667
CC(C)(O)c1ccccc1CC[C@@H](SCC1(CC(=O)O)CC1)c1cccc(/C=C/c2ccc3ccc(Cl)cc3n2)c1 [Montelukast Sodium],0.941,0.527,0.759,0.512,0.526,0.733
Nc1nc(Cl)nc2c1ncn2[C@H]1C[C@H](O)[C@@H](CO)O1 [Cladribine],2.58,3.28,2.27,3.14,2.67,3.21
COc1cc(/C=C/C(=O)O)ccc1O [Sodium ferulate],1.56,1.15,1.14,1.08,1.11,1.46
COc1ccc(OC)c(C(O)CNC(=O)CN)c1 (centres undefined) [Midodrine],0.905,1.21,0.468,0.683,0.342,0.78

Structure (SMILES),Euclidean distance (786-O),Euclidean distance (A549),Euclidean distance (DU145),Euclidean distance (FB),Euclidean distance (HEPG2),Euclidean distance (OVCAR4)
C#Cc1cccc(Nc2ncnc3cc(OCCOC)c(OCCOC)cc23)c1 [Erlotinib HCl (OSI-744)],1.55,1.87,1.94,1.57,0.884,2.37
CN1CCN(CCOc2cc(OC3CCOCC3)c3c(Nc4c(Cl)ccc5c4OCO5)ncnc3c2)CC1 [Saracatinib (AZD0530)],3.22,3.83,1.78,3.97,1.98,3.34
CC(c1cc2ccccc2s1)N(O)C(N)=O (centres undefined) [Zileuton],1.8,0.949,0.621,1.2,1.12,1.11
O=C1c2c(O)cccc2C([C@@H]2O[C@H](CO)[C@@H](O)[C@H](O)[C@H]2O)c2cc(CO)cc(O)c21 (some centres undefined) [Aloin],1.2,0.555,0.756,0.842,0.479,0.881
Nc1ncnc2c1ncn2C1OC(COP(=O)(O)O)C(O)C1O (centres undefined) [Adenosine 5'-monophosphate monohydrate],0.685,0.894,0.9,0.831,0.601,1.27
C#CCC(Cc1cnc2nc(N)nc(N)c2n1)c1ccc(C(=O)N[C@@H](CCC(=O)O)C(=O)O)cc1 (some centres undefined) [Pralatrexate],1.51,2.98,0.922,1.25,1.73,2.44
C[N+](C)(C)CCOC(=O)CCC(=O)OCC[N+](C)(C)C [Succinylcholine Chloride Dihydrate],1.36,2.04,1.93,1.82,1.34,1.91
CO/N=C(\C(=O)N[C@@H]1C(=O)N2C(C(=O)O)=CCS[C@H]12)c1csc(N)n1 [Ceftizoxime],1.04,1.74,0.987,1.24,0.67,1.56
NC1(Cc2ccc(Cl)cc2)CCN(c2ncnc3[nH]ccc23)CC1,1.5,1.13,1.5,1.39,1.17,1.39
O=C1CCc2ccc(OCCCCN3CCN(c4cccc(Cl)c4Cl)CC3)cc2N1 [Aripiprazole],1.08,0.975,0.573,0.979,0.512,1.21
COc1ccc(-c2nc(N3CCOCC3)c3sc(CN(C)c4ncc(C(=O)NO)cn4)cc3n2)cn1,3.46,4.27,4.25,3.52,4.2,3.25
O=C(O)Cn1nnc(-c2cc(N3CCC(Oc4cc(F)ccc4Br)CC3)no2)n1,0.964,1.38,0.83,0.907,2.08,0.751
Cc1nnc(NS(=O)(=O)c2ccc(N)cc2)s1 [Sulfamethizole],1.54,0.798,1.76,0.908,0.498,1.11
Cc1coc2c1C(=O)C(=O)c1c-2ccc2c(C)cccc12 [Tanshinone I],1.41,0.593,1.07,1.35,1.25,1.18
CC(C)(C)OC(=O)N[C@H]1CCCCC/C=C\[C@@H]2C[C@@]2(C(=O)NS(=O)(=O)C2CC2)NC(=O)[C@@H]2C[C@@H](OC(=O)N3Cc4cccc(F)c4C3)CN2C1=O [Danoprevir (ITMN-191)],1.4,0.94,1.41,1.19,2.24,1.69
C[C@H]1[C@H](C)CC[C@]2(C(=O)O)CC[C@]3(C)C(=CC[C@@H]4[C@@]5(C)C[C@@H](O)[C@H](O)[C@@](C)(CO)[C@@H]5CC[C@]43C)[C@H]12 [Asiatic Acid],0.996,0.839,1.11,1.04,1.24,0.885
NC(=O)c1cnccn1 [Pyrazinamide],1.07,1.35,0.786,1.14,1.95,1.13
O=C(O)COCCN1CCN(C(c2ccccc2)c2ccc(Cl)cc2)CC1 (centres undefined) [Cetirizine DiHCl],1.09,0.92,1.29,1.32,0.618,1.47
C[C@@H](O)[C@H]1C(=O)N2C(C(=O)O)=C([C@H]3CCCO3)S[C@H]12 [Faropenem Sodium],1.24,0.485,1,0.587,0.554,0.718
CCC/C=C1\OC(=O)C2=C1CCC=C2 [Ligustilide],0.797,0.613,0.83,1.01,0.638,1.1
O=C1OC(CN2CCOCC2)CN1/N=C/c1ccc([N+](=O)[O-])o1 (centres undefined) [Furaltadone HCl],0.929,1.35,1.24,1.24,0.808,2.22
COCC(=O)Nc1cc(Sc2ccccc2)ccc1N=C(NC(=O)OC)NC(=O)OC [Febantel],0.969,0.892,0.944,1.06,1.09,1.15
